Pf Dd2 growth: inhibitors of Plasmodium falciparum Dd2 growth. 120,000 compounds, 4.3% hits. Potency, µM (series often up to 28.9 µM), for the others: at the highest dose activity, negative = inhibition, hits mostly inhibitors. P. falciparum Dd2 growth, SYBR Green, 72 h; active = well fitted inhibition curve with a large enough effect;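 note: plate controls were DMSO vehicle for no effect and reference drug for full effect; nearly all actives have a fitted effect of over 65% in size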
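Infected erythrocytes (Dd2, 0.3% parasitemia, 2.5% hematocrit final) are added to compound in RPMI-1640/Albumax II medium, grown 72 h at 37C in low oxygen, then lysed with saponin/Triton-X containing SYBR Green and read by fluorescence.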
Starred values were filed as active, the others as inactive; i = inactive; [ ] = another dose, or the depositor's remark. The sample as a whole holds a higher share of hits than the screen did. Potency is the fitted concentration of half-maximal effect.

SMILES	Pf Dd2 growth
COc1ccc(C2=C(C)C(N3CCC(C(=O)Nc4ccc(F)cc4C)CC3)=NS2(=O)=O)cc1	50%
COc1cccc(NC(=O)[C@@H]2C[C@@H](c3ccc(F)cc3)N([S+](=O)([O-])c3cccnc3)C2)c1	i
COCCN(CCOC)CC[C@@H]1CC[C@H](O)[C@@H](C(=O)NC2CCCCC2)O1	-12%[44.1 µM]
CCOC(=O)N1CCc2c(sc(NCc3cccc(F)c3)c2C(=O)Nc2ccc(OC)cc2)C1	7.9µM*
CC(C)N1CCC(N2CCCC(N3CCN(c4cccc(C(F)(F)F)c4)CC3)C2)CC1 (stereo unspecified)	14µM*
Cc1nc(-c2cccs2)cc([C@H]2CN3CC[C@H]2C[C@@H]3CNC(=O)c2ccc(N(C)C)cc2)n1	7.1µM*
CCOC(=O)c1nc(Nc2ccc(C(=O)OC(C)C)cc2)c2ccccc2n1	3.2µM*
COc1ccc(Cn2c(CCC(=O)Nc3ccc(C)cc3C)nc3cccnc32)cc1	-21%
CCOC(=O)C1=C(CN(CC)Cc2ccccc2)NC(=O)NC1c1ccc(Cl)cc1 (stereo unspecified)	i
COc1ccc(NC(=O)OC[C@H]2C[C@@H]3CCN2C[C@@H]3c2cc(-c3ccccc3OC)nn2C)cc1	-26%
CC(C)CCNC(=O)c1ccc(NC(=O)N2CCCCc3ccccc32)cc1	34%
NC(=O)NCCN1CCCC(N2CCN(c3cccc(C(F)(F)F)c3)CC2)C1 (stereo unspecified)	-10%
Nc1cccc(-c2cn(C[C@H]3CC4CCN3C[C@@H]4C(=O)Nc3ccccc3)nn2)c1 (stereo partly specified)	7.9µM*
CC(C)C(=O)N1CCC2(CC1)OC(=O)N(Cc1ncccn1)C2(C)c1ccccc1 (stereo unspecified)	i
COc1ccc(NC(=O)N2C[C@@H](F)C[C@H]2C(=O)N2CCc3ccccc3C2)c(C)c1	10%
CC(=O)NC1(C)CCN(Cc2ccc(-c3ccc4c(ccn4C)c3)cc2)C1 (stereo unspecified)	10µM*
O=C(CC(F)(F)F)N1CCOc2ccc(CN3CCc4ccccc4C3)cc2C1	i
Cc1ccc(C2CCN(C(=O)Nc3ccc(Cl)cc3)C2)cc1 (stereo unspecified)	i
CN1C(=O)C2(CCN(Cc3ccc(F)cc3)C2)c2ccccc21 (stereo unspecified)	13µM*
COc1cccc(NC(=O)c2ccc3c(c2)NC(C)(COCCN(C)C)CO3)c1 (stereo unspecified)	-9%[44.1 µM]
Cc1ccc(Oc2c(C(F)(F)F)oc3c(CN4CCC(C)CC4)c(O)ccc3c2=O)cc1	1µM*
COc1ccc(N2CC3CCC(C2)N3Cc2ccc(-c3ccccc3)cc2)cc1	9%
CCOC(=O)C1CCCCN1C(=O)c1c(C)oc2c1CN(Cc1cccc(F)c1)CC2 (stereo unspecified)	6.3µM*
CCOC(=O)c1c(C)[nH]c(C)c1S(=O)(=O)N(C)CC(=O)Nc1cc(Cl)ccc1OC	10µM*
CCCNC(=O)N1CCC2(CC1)CN(Cc1ccc(OC)cc1)C2=O	12%
SMILES	Pf Dd2 growth
c1ccc(Nc2cc3c(cn2)CN(Cc2ncc[nH]2)CCN3)cc1	7%[44.1 µM]
COc1ccc(N2CC3=C(C2=O)C(c2ccc(O)c(OC)c2)NC(=O)N3C)cc1 (stereo unspecified)	13%
COc1ccc(-c2nnc3n2N(C(C)=O)C(c2ccc(Cl)c(Cl)c2)=C(C(C)=O)S3)cc1	77%
CC(=O)Nc1ccc(S(=O)(=O)NC[C@H]2C[C@@H]3CCN2C[C@@H]3c2cc(-c3ccco3)nc(C)n2)cc1	i
COc1ccccc1-c1cc([C@H]2CN3CC[C@H]2C[C@@H]3COC(=O)Nc2cccc(C(C)=O)c2)nc(C)n1	-4%
CCOC(=O)N1CCC2(CC1)OC(=O)C(C)=C2C(=O)NCc1ccccc1OC	-17%
Cc1ccccc1N1Cc2c(NCc3cccnc3)ncnc2N(C)CC1=O	4%
C=CCN(C)C[C@H]1CN2CC[C@H]1C[C@@H]2CNS(=O)(=O)c1ccc(C)cc1	11µM*
N#Cc1ccc(CN2CCC3(Cc4ccccc4CNC3=O)C2)cc1 (stereo unspecified)	5%
Cc1cc(C(=O)N[C@@H]2CN(Cc3cccnc3)C[C@H]2CN(C)C)n(C)n1	20%
CN1CCNc2cc(NCc3ccccc3)ncc2C1	-1%[44.1 µM]
O=C(c1ccccc1F)N1CCC2(C1)C(=O)N(c1ccccc1)c1ccccc12 (stereo unspecified)	-26%
C#C[C@H]1CN2CC[C@H]1C[C@@H]2CNS(=O)(=O)Cc1ccccc1	7.1µM*
COc1cccc([S+](=O)([O-])N2CCCC3(CC(Cc4ccccc4)=NO3)C2)c1 (stereo unspecified)	i
O=C1[C@H]2CN(Cc3ccc(C(F)(F)F)cc3)C[C@H]2C(=O)N1CCc1ccccc1	i
Cc1cc(C)n(CCC(=O)N[C@@H]2[C@@H]3CCO[C@@H]3[C@@H]2C2CCCC2)c(=O)n1	-3%
CN1CC2(CCN(Cc3ccccn3)CC2)CC1C(=O)N1CCOCC1 (stereo unspecified)	-1%
CCOc1ccccc1NC(=O)Cn1ccn(-c2ccccc2)c(=O)c1=O	52%
O[C@H]1[C@H](NCc2ccccn2)[C@H]2CO[C@H](O2)[C@@H]1N1CCC(Cc2ccccc2)CC1	-19%[44.1 µM]
Cc1[nH]c2ccccc2c1CN1CCc2nc(N3CCN(C)CC3)[nH]c(=O)c2CC1	12%[5.79 µM]
COc1cccc(-c2nn(C)c3sc(C(=O)NCCc4cccc(C)c4)cc23)c1	0%
CC(=O)NC1(C)CCN(Cc2ccc(-c3ccc([S+](C)(=O)[O-])cc3)cc2)C1 (stereo unspecified)	i
CCOc1ccc(Nc2c(S(=O)(=O)c3ccc(C)cc3)cnc3ccccc23)cc1	-14%
COC[C@@H]1[C@H](C(=O)Nc2ccc(C)cc2)CCC(=O)N1C	-2%
COc1cccc(-c2ccccc2NC(=O)C2CCN(Cc3cc(F)ccc3F)CC2)c1	-15%
SMILES	Pf Dd2 growth
CCOCC1(C)COc2ccc(C(=O)N(C)c3ccccc3)cc2N1 (stereo unspecified)	i
Cc1ccc(NC(=O)CCSc2nc(-c3ccco3)cc(C(F)(F)F)n2)cc1F	0.79µM*
C#C[C@H]1CN2CC[C@H]1C[C@@H]2CNS(=O)(=O)c1ccc(C)cc1	-9%[44.1 µM]
Cc1ccc(Cn2cc(-c3ccncc3)cc2C(=O)N(C)Cc2ccccc2)cc1	-16%
CC(C)NC(=O)OC[C@H]1C[C@@H]2CCN1C[C@@H]2c1cc(-c2ccc3ccccc3c2)nn1C	i
O=C(c1cscn1)N1CCC2(CCCN(CCC3CCCCC3)C2=O)C1 (stereo unspecified)	-15%
CCCN(CCC)C(=O)C1CCCN(c2ncnc3onc(-c4ccc(F)cc4)c23)C1 (stereo unspecified)	-9%
O=C(CCNC(=O)c1cnccn1)NC1CCCc2c1[nH]c1ccc(F)cc21 (stereo unspecified)	-9%
C#C[C@H]1CN2CC[C@H]1C[C@@H]2CNS(=O)(=O)c1ccccc1	i
CCNC(=O)c1c2c(nc3ccccc13)C(=O)N(C1CCCCC1)C2	111%
COc1ccc(C2=C(C(C)=O)Sc3nnc(-c4ccc(Cl)cc4)n3N2C(C)=O)cc1OC	1.4µM*
Cc1nc(-c2ccccc2Br)cc([C@H]2CN3CC[C@H]2C[C@@H]3CNC(=O)c2ccc(C(C)(C)C)cc2)n1	3.2µM*
COc1ccc(NC(=O)O[C@@H]2C=C[C@H](c3c(C)nn(-c4ccc(C)c(Cl)c4)c3C)C2)cc1	i
CCOc1ccc(CN(CCc2ccc3c(c2)OCO3)Cc2cccc(OC)c2)cc1	-1%
CCOc1ccc(NC(=O)Cc2ccc(NC(=O)N3CCCCc4ccccc43)cc2)cc1	i
COc1ccc(-c2cc([C@H]3CN4CC[C@H]3C[C@@H]4COC(=O)NC(C)C)n(C)n2)cc1OC	i
Cc1ccc(C(=O)NC[C@H]2C[C@@H]3CCN2C[C@@H]3c2cc(-c3ccccc3Br)nc(C)n2)cc1	-9%
CCN1CCN(C(c2ccc(Cl)cc2)c2c(O)cc(C)n(CCOC)c2=O)CC1 (stereo unspecified)	i

Screening results from PubChem.
